Bioassay records as filed in PubChem.
An excerpt weighted towards active compounds, which were near 0.24% of everything screened.
hcGAS lum: blocks human cGAS activity; Q8N884; recombinant h-cGAS, ATP depletion, Kinase-Glo luminescence; inhibition, % at 12.5 µM; 0.081% of 290,000 active; AID 1259398;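 further: 0% = vehicle reaction and 100% = reaction without DNA for no activity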
Target sequence (Q8N884 whole entry, looked up): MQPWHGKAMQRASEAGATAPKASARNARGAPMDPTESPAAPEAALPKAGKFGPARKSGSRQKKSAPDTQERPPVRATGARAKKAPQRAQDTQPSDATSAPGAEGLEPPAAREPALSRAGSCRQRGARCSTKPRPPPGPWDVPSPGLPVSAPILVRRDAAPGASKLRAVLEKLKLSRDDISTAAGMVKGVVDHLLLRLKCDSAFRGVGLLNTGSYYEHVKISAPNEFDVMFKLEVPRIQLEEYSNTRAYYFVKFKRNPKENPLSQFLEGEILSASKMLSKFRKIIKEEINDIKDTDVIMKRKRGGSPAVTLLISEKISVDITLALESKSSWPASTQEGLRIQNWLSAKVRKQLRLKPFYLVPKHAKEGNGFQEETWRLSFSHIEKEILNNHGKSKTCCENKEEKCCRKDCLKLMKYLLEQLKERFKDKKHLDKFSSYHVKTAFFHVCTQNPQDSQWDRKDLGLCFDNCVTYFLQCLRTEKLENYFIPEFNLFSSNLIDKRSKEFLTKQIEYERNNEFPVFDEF
NPYLR7 ag: mosquito NPYLR7 agonism; HEK293T NPYLR7/Galpha15, GCaMP6s calcium fluorescence; activation, % at 10 µM; 0.15% of 270,000 active; in the data active means activation above about 40%;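 further: 0% = vehicle and 100% = reference agonist at the receptor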
mcGAS lum: mouse cGAS inhibition by luminescence. Q8C6L5. inhibition, % at 12.5 µM. recombinant cGAS, Kinase-Glo ATP depletion luminescence. 0.15% of 160,000 active;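 further: 0% = negative control wells and 100% = reference inhibitor with no enzyme activity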
* = called active by the depositor; / = no result given; ! = a repeat was not active. Unless noted, no stated cut-off is given here; in the data, active means inhibition above about 40%; inactive means the rest.

SMILES	hcGAS lum	NPYLR7 ag	mcGAS lum
O=C(/C=C/c1ccccc1)c1ccc(O)cc1O	6	17	85*
COc1ccc(-c2cccc(-c3ccc(NC(=O)c4oc5ccccc5c4C)cc3)n2)cc1	-3	43*	-6
CN(Cc1sc(N(C)C)nc1Cl)Cc1cccc2ncccc12	-5	29	/
CCOCCOc1nc(-c2ccccc2C)n(-c2ccc(NC(=O)CCCCl)cc2)n1	2	-1	0
COc1cc(NS(=O)(=O)NCc2ccccc2)cc(OC)c1	-5	6	/
C[n+]1c2cc(N)ccc2cc2ccc(N)cc21	68*	120*	/
COc1ccc2nc(/C=C/C(=O)c3ccc(O)cc3)ccc2c1	-6	-3	76*
CCN1CCc2c(sc(NC(C)=O)c2-c2nc3ccccc3s2)C1	73*	5	94*
Cn1cc(C(=O)O)cn1	-7	2	/
COc1ccc(OC)c(CCNc2nc3cnc(-c4ccc(Cl)cc4)cc3n2C)c1	-6	83*	-7
O=C1NC(=S)SC1=Cc1ccc(F)cc1	15	2	38
Cc1nc(SCCC(=O)NC23CC4CC(CC(C4)C2)C3)n(Cc2ccc(Cl)cc2)c1C	-4	1	/
C[n+]1ccc(C=CC(=O)c2ccc3cccc4c3c2CC4)cc1	-8	2	61*
CN1C(=CC(=O)C(F)(F)F)Sc2ccccc21	-10	3	-6
O=C1NC(=S)SC1=Cc1cc(O)c(O)c(Cl)c1	39	99*	/
Cc1ccc(CN(C)C(=O)CCl)o1	4	-1	7
N[C@@H](Cc1cscn1)C(=O)N1CCN(Cc2ccccc2CO)CC1	4	-18	/
Cc1ccccc1Cn1c(CCNC(=O)c2ccco2)nc2ccccc21	-5	-3	-8
Cc1cnn(Cc2ccccc2Cl)c1NC(=O)Cc1nonc1C	-1	3	-9
CN(CC1COc2ccccc2O1)C(=O)CN1C(=O)c2ccccc2S1(=O)=O (stereo not given)	-6	2	/
O=[N+]([O-])c1cccc(C(Nc2nc3c(s2)CCCC3)c2ccc3cccnc3c2O)c1 (stereo not given)	42*	-2	2
O=C1NC(=S)SC1=Cc1cc(Cl)c2c(c1)OCO2	14	3	38
CCCC(=O)NC(N)=Nc1nc(C)c2cc(C)ccc2n1	-7	-6	-2
Nc1nc(-c2ccncc2)cs1	4	8	/
O=C(COc1ccccc1)N1CCCC(CNS(=O)(=O)c2cccs2)C1 (stereo not given)	-8	57*!	-2
SMILES	hcGAS lum	NPYLR7 ag	mcGAS lum
Cc1c(NC(=O)C2CSCN2C(=O)C(C)(C)C)cccc1C(N)=O (stereo not given)	-12	-1	-17
O=C(C1CC=CCC1)N1CCc2onc(-c3ccc(C(F)(F)F)cc3)c2C1 (stereo not given)	-7	11	-17
CCOc1cc2nc3c4ccccc4n(CC(C)C)c3nc2cc1OCC	-9	3	/
COc1cccc2c1C(=O)c1c(O)c3c(c(O)c1C2=O)C[C@@](O)(C(C)=O)C[C@@H]3O[C@H]1C[C@H](N)[C@H](O)[C@H](C)O1	60*!	-2	/
Cc1ccsc1C(=O)N1CCC1(C)C(=O)N1CCCCC1 (stereo not given)	3	6	/
COc1ccc(-n2ccnc2-c2nc(-c3cccs3)oc2C)cn1	-10	57*	/
CN(C)Cc1ccc2ccc3cccc4ccc1c2c34	84*	1	/
O=C1NC(=S)S/C1=C\C(Br)=C\c1ccccc1	-8	0	52*
CC(CC(=O)O)c1ccncc1 (stereo not given)	-5	0	-14
O=C(NC1CCCN(C2CCCCCC2)C1)c1cn[nH]c1-c1ccccc1F (stereo not given)	-10	2	-10
O=C(NCc1cccc(C(F)(F)F)c1)c1csc(CSc2nnc(-c3ccncc3)n2-c2cccc(C(F)(F)F)c2)n1	-1	-8	1
COc1ccc2cc(C3CN(c4ncccc4F)CCO3)ccc2c1 (stereo not given)	-7	7	-13
Cc1cccc(NC(=O)CCC2CCN(S(=O)(=O)c3ccsc3)CC2)c1	-9	5	/
CC(=O)Nc1c(-c2cc(C)cc(C)c2)nc2cc(C)ccn12	0	-4	1
CCOC(=O)c1c(-c2ccccc2)csc1N=Cc1nc(-c2ccccc2)oc1O	-6	97*	-8
CCC1=NN2C(=N)/C(=C\c3ccc(OC)c(OC)c3OC)C(=O)N=C2S1	-2	-2	44*
O=C1/C(=C/c2cc3cc(Br)ccc3o2)Oc2c1ccc(O)c2CN1CCCC1	-8	20	-8
CCCCCCCCCCCCCCCC(=O)NCCO	-8	5	-3
COc1ccc(C=CC(=O)c2ccc(C)o2)cc1OC	-3	4	/
O=C(NCCN1CCc2ccccc21)C1CC2(CCNCC2)CN1 (stereo not given)	-3	-1	/
CCOc1cc(C=CC(=O)c2ccc3c(c2)OCCO3)cc(Br)c1OCC	-8	3	-7
O=C(c1ccccc1Br)N1CCN(c2nc(Cc3ccccc3)nc3c2cnn3-c2ccccc2)CC1	-5	2	-3
CCOC(=O)C1=C(C)N=c2sc(=Cc3c(F)cccc3Cl)c(=O)n2C1c1ccccc1 (stereo not given)	-2	-5	-6
C=CCOc1ccc(C=C2COc3ccccc3C2=O)cc1OC	-3	3	46*
COc1ccc2oc(=O)c(-c3nnc(Nc4cc(Cl)ccc4OC)s3)cc2c1	-10	56*	-4
SMILES	hcGAS lum	NPYLR7 ag	mcGAS lum
CCOc1cc(C=C(C#N)C(=O)OC(C)C)cc(Cl)c1O	-7	14	/
COCCCNc1nc2nonc2nc1NC1(c2ccccc2)CC1	-7	7	/
CN1CCN(CCNC(=O)C(=O)Nc2ccc(Cl)c(C#N)c2)CC1	-4	7	-8
O=C1/C(=C/N2CCC3(CC2)OCCO3)Oc2cc(O)ccc21	-7	-6	-12
CN(CC(=O)NC(C)(C)C)c1ncnc2sccc12	-4	8	-8
NC(=O)C1CN(c2cc(C(F)(F)F)nc3ccccc23)CCN1 (stereo not given)	-8	5	-8
O=C(CCc1ccccc1)Nc1ccc(N2CCCC2)c(C(=O)NCCc2ccccc2)c1	0	13	-3
CSc1ccc(C2CC(c3cccs3)=Nc3ncnn32)cc1 (stereo not given)	-5	124*	/
CC(C)Oc1ccc(S(=O)(=O)N2CCCCC2)cc1NC(=O)CSc1nncn1C1CC1	-1	-4	56*
N#CC1C(=N)Oc2cc(O)ccc2C1c1ccccc1I (stereo not given)	4	82*	2
O=C1OCCC1Sc1nc(-c2ccccc2)c(-c2ccccc2)[nH]1 (stereo not given)	-1	1	/
